Screening results deposited in PubChem by National Center for Advancing Translational Sciences (NCATS).
VDR inhibitor – Inhibitors of the vitamin D receptor (VDR): qHTS; Vitamin D3 receptor (Homo sapiens), P11473; VDR-SRC2-3 peptide fluorescence polarization, 2 h; Potency, µM, most hits filed as inhibitors; 400,000 tested, 0.93% active; AID 504847, 2011
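Compounds are added to VDR with labelled SRC2-3 coactivator peptide and held 2 h at room temperature. Inhibition of the VDR–peptide interaction is then read as a change in fluorescence polarization.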
GCN5L2 inh – qHTS Assay for Inhibitors of GCN5L2 | 390,000 tested, 0.21% active | AID 504327, 2011 | Potency, µM (doses to about 58.9 µM), most hits filed as inhibitors | GCN5L2 HAT assay, ThioGlo1 CoA-SH fluorescence
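Titration-based screen in which CoA formation is detected via maleimide probe ThioGlo1 (50uM) turning fluorescent on thiol reaction; substrates H3(1-25) 75uM and acetyl-CoA 70uM, GCN5L2 20nM, 20 min incubation at room temperature.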
DT40 TDP1 CPT – qHTS for Inhibitors of human tyrosyl-DNA phosphodiesterase 1 (TDP1): qHTS in cells in presence of CPT | AID 686979, 2013 | chicken DT40 Tdp1-/-;hTDP1 cells + 20 nM CPT, ATP luminescence, 48 h | 420,000 tested, 12% active | Potency, µM (series often up to 46.2 µM), hits mostly inhibitors; further: nearly all actives have a fitted effect of over 55% in size
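Cell growth measured by CellTiter-Glo luminescence after a minimum 48 h, 37 C compound exposure with 20 nM CPT in Tdp1-knockout DT40 cells stably expressing hTDP1, seeded 400/well; qHTS titration format.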
DT40 TDP1 no CPT – qHTS for Inhibitors of human tyrosyl-DNA phosphodiesterase 1 (TDP1): qHTS in cells in absence of CPT. DT40 Tdp1-/- hTDP1 cells, no CPT, ATP luminescence, 48 h. Potency, µM (titrated, usually from 46.2 µM), usual class: inhibitors. 420,000 tested, 15% active. AID 686978, 2013; further: nearly all actives have a fitted effect of over 55% in size
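Cells were dispensed at 400 per well, compounds added by pin tool, plates incubated ≥48 hr at 37 °C, then CellTiter-Glo added for 30 min at room temperature before luminescence reading. Line: DT40 Tdp1-/- complemented with hTDP1; camptothecin omitted.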
TDP1 inh – qHTS Assay for Inhibitors of Tyrosyl-DNA Phosphodiesterase (TDP1). recombinant TDP1, AlphaScreen DNA substrate cleavage. 350,000 tested, 0.28% active. Potency, µM (titrated, usually from 130 µM), most hits filed as inhibitors. Tyrosyl-DNA phosphodiesterase 1 (Homo sapiens), Q9NUW8; further: nearly all actives have a fitted effect of over 40% in size
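E. coli-derived human Tdp1, 1 nM final. Cpd preinc 15 min RT; substrate 15 nM final, 5 min RT; AS bead mix 10 ug/ml final, 10 min RT. Signal loss = tyrosine-FITC cleavage. No-enzyme wells = max signal.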
PLK1 PBD block – qHTS for Inhibitors of PLK1-PDB (polo-like kinase 1 - polo-box domain): Primary Screen; Serine/threonine-protein kinase PLK1 (Homo sapiens), P53350; Plk1 PBD binding of FITC phosphopeptide, fluorescence polarization; Potency, µM, actives largely listed as inhibitors; 360,000 tested, 2.8% active; AID 720504, 2013; further: series mostly up to about 57 µM; nearly all actives have a fitted effect of over 65% in size
Target sequence (P53350 whole entry, looked up, the tested form may be a part): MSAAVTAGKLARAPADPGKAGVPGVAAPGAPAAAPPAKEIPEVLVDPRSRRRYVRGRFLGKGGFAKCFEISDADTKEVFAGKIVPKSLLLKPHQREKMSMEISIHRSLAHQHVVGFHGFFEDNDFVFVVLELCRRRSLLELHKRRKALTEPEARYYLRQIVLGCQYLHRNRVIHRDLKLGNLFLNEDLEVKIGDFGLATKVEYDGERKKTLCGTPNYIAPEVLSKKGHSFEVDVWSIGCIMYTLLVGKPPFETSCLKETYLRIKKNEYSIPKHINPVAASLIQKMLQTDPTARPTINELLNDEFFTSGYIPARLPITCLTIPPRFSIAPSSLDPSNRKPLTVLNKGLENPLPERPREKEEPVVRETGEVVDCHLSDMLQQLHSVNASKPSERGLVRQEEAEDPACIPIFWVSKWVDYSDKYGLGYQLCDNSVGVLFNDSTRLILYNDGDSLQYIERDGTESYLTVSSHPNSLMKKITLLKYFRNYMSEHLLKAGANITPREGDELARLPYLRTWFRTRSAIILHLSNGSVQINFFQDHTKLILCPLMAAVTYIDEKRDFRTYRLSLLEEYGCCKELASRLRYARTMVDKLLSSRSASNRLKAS
A number is an active result; - = inactive; ? = inconclusive; . = no result shown; ! = not active in a repeat; [ ] = remark or other dose. This is a sample that favours compounds with a hit; in the whole collection about 18% have one here. The call rests on the fitted dose curve; in most records, active means well fitted curve in the direction sought with a large enough effect; inconclusive means small, poorly fitted or top-dose-only effect, or another doubt; inactive means no such curve, though single readings can be large; an effect the other way counts as inactive or inconclusive.

SMILES | VDR inhibitor | GCN5L2 inh | DT40 TDP1 CPT | DT40 TDP1 no CPT | TDP1 inh | PLK1 PBD block
CC[C@@H](C)[C@H]1O[C@]2(CC[C@H]1C)C[C@@H]1C[C@@H](CC=C(C)[C@@H](O[C@H]3C[C@H](OC)[C@@H](O[C@H]4C[C@H](OC)[C@@H](O)[C@H](C)O4)[C@H](C)O3)[C@@H](C)C=CC=C3CO[C@@H]4[C@H](O)C(C)=C[C@@H](C(=O)O1)[C@]34O)O2 | - | - | . | . | . | .
Fc1ccc(-c2n[nH]c(=S)n2Cc2ccccc2)cc1 | - | - | - | - | . | -
O=c1n(Cc2ccc(Cl)cc2)c2sc3c(c2c2ncnn12)CCCC3 | - | - | ? | 15µM | - | -
O=S(=O)(N/N=C/c1cccnc1)c1ccc(Cl)c(Cl)c1 | ? | - | ? | - | - | 13.4µM
COC(=O)c1ccc(NC(=O)c2nc(SCc3ccccc3F)ncc2Cl)cc1 | . | . | ? | 17.8µM | . | .
CS(=O)(=O)N1CCC[C@@]2(CCN(c3ccccc3)C2)C1 | ? | - | - | ? | . | .
CCOc1ccc(N(CC(=O)Nc2cc(Cl)ccc2C)S(C)(=O)=O)cc1 | - | - | ? | 23µM | - | -
COC(=O)[C@H](CC(C)C)NC(=O)Nc1ccc(S(N)(=O)=O)cc1 | - | - | - | - | - | -
COc1ccc(S(=O)(=O)N(Cc2nc(-c3ccc(Cl)cc3)no2)C2CCCCC2)cc1 | - | - | 20.6µM | 20.6µM | - | .
CCc1cccc(C)c1NC(=O)c1ccc2c(c1)CCN2S(=O)(=O)c1ccc(Cl)cc1 | - | - | ? | 9.2µM | - | .
CN(CC1CCOCC1)C(=O)CC1C(=O)NCCN1Cc1ccc(F)c(F)c1 (stereo not drawn) | - | - | - | - | - | -
Cc1cccc(NC(=O)C[n+]2ccc(N(C)C)cc2)c1 | - | - | 15µM | ? | - | -
Cc1ccc2nc(C)cc(C(=O)OCC(=O)c3ccc(Cl)c([N+](=O)[O-])c3)c2c1 | - | - | 16µM | ? | - | ?
CCOCCCNC(=O)C1CCN(c2cc(C)nc3c(-c4ccc(Cl)cc4)c(C)nn23)CC1 | - | - | - | - | - | .
Cc1cccc(NC(=O)Nc2nnc(N(C)Cc3ccccc3)s2)c1 | - | - | 15µM | ? | - | .
CC(C)CC1C(=O)N(Cc2cn(CCC3OCCO3)nn2)CCS(=O)(=O)N1Cc1ccc(-c2cccc(CO)c2)cc1 (stereo not drawn) | . | . | ? | 23µM | . | -
O=C(O)c1[nH]c2ccccc2c1C(c1cc(Br)ccc1O)c1c(C(=O)O)[nH]c2ccccc12 | ? | ? | - | - | . | 17µM
CCn1cc(C(=O)NCC(OC)OC)c(=O)c2cc(S(=O)(=O)N3CCC(C)CC3)ccc21 | - | - | ? | 10µM | - | -
CC1=C(\C=C/C(C)=C/C=C\C(C)=C\C(=O)O)C(C)(C)CCC1 | 18µM | - | 15µM! | 12µM! | - | .
COc1ccccc1-c1c(C)nn2c(-c3ccccc3)cc(-c3ccccc3)nc12 | - | - | - | - | - | .
CCOC(=O)c1ccc(NC(=S)Nc2ccc(C)cc2)cc1 | - | - | - | ? | - | -
O=c1cnc2cnc(N3CCNCC3)nc2n1Cc1cccs1 | - | - | - | - | . | .
Cc1cc(F)ccc1N1CCC(N2CCN(CCC(C)C)C(CCO)C2)CC1 (stereo not drawn) | - | - | ? | 23.1µM | - | -
C=CCn1ccc(=O)nc1SC | - | . | - | - | . | -
COc1cc(C2C(C(=O)c3cc4ccccc4o3)=C(O)C(=O)N2c2cc(C)on2)cc(OC)c1OC (stereo not drawn) | - | - | - | - | - | -
SMILES | VDR inhibitor | GCN5L2 inh | DT40 TDP1 CPT | DT40 TDP1 no CPT | TDP1 inh | PLK1 PBD block
CC(=O)N(C[C@@H](C)C(=O)O)c1c(I)cc(I)c(N)c1I | - | - | . | . | - | .
O=C(NC(=S)Nc1ccccc1N1CCCCC1)c1ccccc1 | - | - | ? | 26µM | - | -
O=C(C[C@@H]1C/C=C\C[C@@H](Cc2ccc(F)cc2)C(=O)OC[C@@H](Cc2ccccc2)NC1=O)N[C@H](CO)Cc1ccccc1 | - | - | ? | - | - | -
COc1cc(NC(=O)c2cc(Cl)nnc2Cl)cc(OC)c1OC | - | - | ? | ? | - | -
CS(=O)(=O)Nc1cccc(-c2nc(NCc3cccs3)c3ccccc3n2)c1 | - | ? | ? | ? | - | .
Cc1cn(C)c(CC(=O)NCc2ccc(F)cc2)c1C(=O)O | - | - | - | - | - | .
CCCCCCCOC(=O)C[N+](C)(C)CCOC1CC2CCC1(C)C2(C)C (stereo not drawn) | - | - | 1.5µM | 1.6µM | - | -
CC(C)CC(=O)Nc1c(C(=O)N2CCN(c3ccccc3F)CC2)oc2ccccc12 | - | - | 13µM | 10µM | - | .
C/C(=C\c1ccco1)CN1CCOc2ccc(C(C)(O)COc3ccccc3)cc2C1 (stereo not drawn) | . | . | -[9.04 µM] | ? | . | .
CCOc1ccc(N(CC)S(=O)(=O)N2CCCC(C(=O)NCc3ccccc3OCC)C2)cc1 (stereo not drawn) | - | - | ? | 16µM | - | .
O=C1c2ccccc2S(=O)(=O)c2cc(N3CCC(C(=O)N4CCCCC4)CC3)ccc21 | - | . | 21µM | 18µM | . | -
O=C(CN1C(=O)C2(SCC(=O)N2c2ccc(F)c(F)c2)c2ccccc21)NCCc1ccccc1 (stereo not drawn) | - | - | ? | ? | - | .
CC(C)(C)OC(=O)C[C@H]1C/C=C\C[C@H](CC(=O)NCCO)C(=O)N[C@@H](c2ccccc2)COC1=O | - | - | - | - | - | -
COc1ccc(-n2ccnc2SCC(=O)Nc2nnc(C)s2)cc1 | - | - | ? | - | - | .
Cc1cnc(C(=O)NC2CC(C)(C)Cc3c2cnn3-c2cccc(F)c2)cn1 (stereo not drawn) | - | - | ? | ? | - | -
C[C@H](CO)N1C[C@H](C)[C@@H](CN(C)C(=O)c2ccc(F)cc2)Oc2cc(Br)ccc2S1(=O)=O | . | . | 26µM | 13µM | . | -
CS(=O)(=O)N1CCC2(CCN(c3cccc(-c4ccccc4)c3)CC2)CC1 | - | - | ? | 20.6µM | . | .
O=C(NCCN1CCOCC1)C1CCN(Cc2ccccc2O)CC1 | - | - | - | - | . | -
CCc1ccc(CNC(=O)C2CCCN(S(=O)(=O)N(CC)c3ccccc3)C2)cc1 (stereo not drawn) | - | - | ? | ? | - | -
COc1ccc(/C=C2/SC(=S)N(CCCC(=O)Nc3ccc(O)cc3)C2=O)cc1OC | - | - | ? | 15µM | - | -
CCc1nc(C)ccc1OCC(=O)N1CCc2c([nH]c3ccccc23)C1c1ccccn1 (stereo not drawn) | - | - | 20.6µM | 23.1µM | - | -
O=C(CSc1ncnc2c1oc1ccccc12)Nc1ccccc1F | - | - | - | - | - | -
Cc1ccccc1-c1noc(N)c1C#N | - | - | 25.9µM | ? | - | -
